Growth inhibition data for 21 molecules are collected here from PubChem BioAssay (NCI).

Compounds without any hit were thinned out: in the full panel of roughly 79,000, 15% have a hit. Unmarked numbers belong to inactive results. Calls of active or inactive are those of the source. Rule as the data show it: active = growth inhibition above about 70%; inactive = the rest.

Experiment [1] can be described thus: NCI Yeast Anticancer Drug Screen. Data for the rad50 strain (AID 155).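 Also: 0% = growth of vehicle-only cultures of the same strain.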 As to conditions: S. cerevisiae rad50 strain growth inhibition; at 50.0 µM; hits give high values. In short, it runs like this: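 Relative growth inhibition (compound vs vehicle) was measured in yeast with a defined repair-gene alteration.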
A short description of experiment [2]: NCI Yeast Anticancer Drug Screen. Data for the mec2-1 strain (AID 157). As to conditions: S. cerevisiae mec2-1 strain, at 50.0 µM, hits give high values. An outline of the steps: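 Growth inhibition is read against vehicle-treated controls after compound exposure of the mec2-1 yeast strain, which is defective in DNA damage repair or cell cycle control.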
The nature of experiment [3]: NCI Yeast Anticancer Drug Screen. Data for the sgs1 mgt1 strain (AID 161).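 Also: 0% = growth of cultures given vehicle only.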 As to conditions: S. cerevisiae sgs1 mgt1 strain, at 50.0 µM, hits give high values. In short, it runs like this: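 This yeast growth screen uses a strain with defined DNA-repair lesions; compound-treated growth is compared with vehicle-treated growth.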
Experiment [4] is described as follows: NCI Yeast Anticancer Drug Screen. Data for the cln2 rad14 strain (AID 165).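 Also: 0% = growth equal to vehicle treated cultures.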 As to conditions: S. cerevisiae cln2 rad14 strain, at 50.0 µM, hits give high values. In short, it runs like this:
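Growth inhibition, relative to vehicle-treated controls, is the read-out. The test organism is a yeast strain with defined genetic alterations, cln2 rad14.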

Experiment [5] can be described thus: NCI Yeast Anticancer Drug Screen. Data for the bub3 strain (AID 167). As to conditions: S. cerevisiae bub3 mutant strain, at 50.0 µM, hits give high values. An outline of the steps: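 Screening used yeast with an engineered genetic alteration affecting cell cycle control. Compound-exposed cultures were compared with vehicle cultures, and reduced growth was taken as inhibition.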

The nature of experiment [6]: NCI Yeast Anticancer Drug Screen. Data for the mlh1 rad18 strain (AID 175). As to conditions: S. cerevisiae mlh1 rad18 strain growth inhibition; at 50.0 µM; hits give high values. In short, it runs like this:
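Cells of a genetically altered yeast strain, deficient in DNA damage repair, were treated with compound. Their growth was then compared with that of vehicle-treated cultures to give inhibition.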

In the case of `Nc1ncnc2nc(I)[nH]c12`, the growth inhibition in experiment [1] is -1.45%; in experiment [2] it was 1.25%; in experiment [3] it was -4.55%; in experiment [4], -6.75%; in experiment [5], 26.7%; in experiment [6], 7.3%.
Take `O=C(NC(c1ccccc1)c1cccs1)c1cccs1` (stereo unspecified): the growth inhibition in experiment [1] was -2.95%; in experiment [2] it was -4.45%; in experiment [3], 1.05%; in experiment [4], -38.4%; in experiment [5], 30.1%; in experiment [6], 3.95%.
In the case of `CCOC(=O)CCC1(C(=O)OCC)CCCC1=O` (stereo unspecified), the growth inhibition is -12.9% in experiment [1]; -21.3% in experiment [2]; -27.4% in experiment [3]; -9.7% in experiment [4]; 10.6% in experiment [5]; -19.3% in experiment [6].
As to `CC(=O)OC1C[C@H]2C(OC(=O)c3ccccc3)C3C4(OC(C)=O)COC4C[C@H](OC(C)=O)[C@@]3(C)C(OC(C)=O)[C@H](OC(C)=O)C(=C1C)C2(C)C` (stereo partly specified), the growth inhibition in experiment [1] was 41.2%; in experiment [2], 22.6%; in experiment [3] it was 31.7%; in experiment [4] it was 28.9%; in experiment [5] it was 26.4%; in experiment [6], 35.2%.
`C1CN(SSN2CCSCC2)CCS1`: the growth inhibition in experiment [1] was -2.1%; in experiment [2], -18.5%; in experiment [3], 6.5%; in experiment [4] it was -100%; in experiment [5], 7.15%; in experiment [6], -14.5%.
For `CC1=Nc2cc(C)c(C)cc2NC(=O)C1`, the growth inhibition in experiment [1] is -16.8%; in experiment [2], -43.9%; in experiment [3], -6.1%; in experiment [4] it was 20.4%; in experiment [5], -21.9%; in experiment [6], -1.7%.
Regarding `CCOC(=O)c1ccc(N2C(C#N)c3ccccc3OC2c2ccccc2O)cc1` (stereo unspecified), the growth inhibition in experiment [1] is 5.5%; in experiment [2], 2.25%; in experiment [3] it was 15.6%; in experiment [4], -19.5%; in experiment [5] it was 1.3%; in experiment [6], 21.4%.
For `CCOc1ccc(N=C(NC(=O)c2ccccc2)SC)cc1`, the growth inhibition was -5.9% in experiment [1]; -0.7% in experiment [2]; -0.15% in experiment [3]; 23.3% in experiment [4]; 10.1% in experiment [5]; 0.65% in experiment [6].
Consider `COC(=O)C1=CCOc2c1c(C(=O)OC)nn2C`, for which the growth inhibition in experiment [1] was -4.8%; in experiment [2], -8.15%; in experiment [3] it was -2.4%; in experiment [4], 6.1%; in experiment [5], -11.2%; in experiment [6], 24.9%.
As for `O=c1[nH]c2ccc(Cl)cc2[nH]c1=O`, the growth inhibition in experiment [1] is -7.05%; in experiment [2], 5%; in experiment [3], -10.5%; in experiment [4], 0.3%; in experiment [5], -1.45%; in experiment [6], 0.9%.
Regarding `COc1ncnc2ncn(C)c12`, the growth inhibition in experiment [1] was 4.9%; in experiment [2], 18%; in experiment [3], -1.25%; in experiment [4], -12.9%; in experiment [5], 6.95%; in experiment [6], 0.2%.
As to `COc1ccc(N2C(=O)CSC2=S)cc1`, the growth inhibition is 58.6% in experiment [1]; 0% in experiment [2]; 24.1% in experiment [3]; -9.15% in experiment [4]; -4.85% in experiment [5]; 33.1% in experiment [6].
As to `CCOC(=O)NC(=O)c1cn(C2CCCCC2)c(=O)[nH]c1=O`, the growth inhibition is -14.2% in experiment [1]; -3.95% in experiment [2]; -5.9% in experiment [3]; 21.9% in experiment [4]; -0.7% in experiment [5]; 3.35% in experiment [6].
Take `COC(=O)N1CCc2c(nc(N(C)CCO)[nH]c2=O)C1`: the growth inhibition in experiment [1] was -0.55%; in experiment [2] it was -20.5%; in experiment [3] it was -47.2%; in experiment [4] it was -3.8%; in experiment [5], -30.1%; in experiment [6] it was -30.6%.
Regarding `FS(F)(F)(F)(F)c1cccc(NC(=S)SCc2ccc(Cl)cc2)c1`, the growth inhibition in experiment [1] was 43.6%; in experiment [2] it was 24.8%; in experiment [3], 39.8%; in experiment [4] it was 32.4%; in experiment [5] it was 6.8%; in experiment [6], 30.1%.
Regarding `CCOC(=O)C(C)(Cc1ccco1)C(=O)OCC`, the growth inhibition in experiment [1] is -16.1%; in experiment [2], -10.3%; in experiment [3], -5.2%; in experiment [4], -33.5%; in experiment [5], 14.4%; in experiment [6], -12.3%.
As to `N#CCCCCCCCCCC#N`, the growth inhibition in experiment [1] is -18.9%; in experiment [2] it was -36%; in experiment [3], -47.4%; in experiment [4], 25.9%; in experiment [5], -52.5%; in experiment [6], 11.4%.
Turning to `CC(CCC(=O)O)[C@H]1CCC2[C@@H]3C(=O)C[C@@H]4CC(O)CC[C@]4(C)C3CC[C@@]21C` (stereo partly specified), the growth inhibition in experiment [1] is 38.8%; in experiment [2], 18.1%; in experiment [3] it was 41.5%; in experiment [4] it was 35.8%; in experiment [5] it was 19.9%; in experiment [6], 23.1%.
Regarding `COC1CCC2(C)C3CCC4C(=CCC5C(C)(C)C(OC(C)=O)CCC45C)CC3(C)CCC2C1(C)C` (stereo unspecified), the growth inhibition is 13.1% in experiment [1]; -19.4% in experiment [2]; -8.35% in experiment [3]; -20.8% in experiment [4]; 0.1% in experiment [5]; 0.2% in experiment [6].
On to `CCOC(=O)/C=C1\NC(=O)N(CCCCCCN2C(=O)N/C(=C\C(=O)OCC)C2=O)C1=O`, for which the growth inhibition in experiment [1] is 44.7%; in experiment [2], 13.3%; in experiment [3], 39.2%; in experiment [4], 7.95%; in experiment [5] it was -1.95%; in experiment [6] it was 29.9%.
Regarding `CN(C)C(=S)S(=O)(=O)c1ccc([N+](=O)[O-])cc1`, the growth inhibition was 26.8% in experiment [1]; 14.7% in experiment [2]; 23.6% in experiment [3]; -7.4% in experiment [4]; 31.6% in experiment [5]; 92.3% (active) in experiment [6].
